Test results as given in the supplement of paper PMC10849652.
Targets with a hit are over-represented here; the source holds about 7,900 in all. About 0.6% of all pairs of compound and target were hits. A number with no mark means an inactive call.

Legend:
Assay in all cases: log2 fold change, soluble protein after heating vs DMSO (PISA); higher = thermal stabilisation; K562 cells, 10 uM, 30 min; active = over 0.2 and 3.5 SD of the protein, either way, in both replicates (recomputed)
[1] = compound: C#Cc1cccc(Nc2ncnc3cc(OCCOC)c(OCCOC)cc23)c1 [erlotinib]
Summary of the method: (§1)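 Soluble protein was defined as the supernatant after 21,000xg for 90 min. It came from K562 cells at 2×10^6 cells/mL given 10 μM compound for 30 min, heated in aliquots for 3 min across 48°C-58°C, pooled, and extracted in PBS with 0.5% NP-40 at 4°C, and was quantified by TMTpro 16plex LC-MS/MS with equalised channel sums. Thermal stability against control samples, from duplicates, is reported as log2 fold change.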

[2] = compound: C/C(=N\NC(=O)C1=CC(=CC=C1)S(=O)(=O)N2CCOCC2)/C3=C(C=CC(=C3)Cl)O
Summary of the method: as §1

[3] = compound: C1=CC(=C(C=C1Cl)C2=NC3=NC=CN=C3C(=N2)NC4=CC=NC=C4)F
Summary of the method: as §1

[4] = compound: C1=CC(=CC=C1C2=NC3=C(N2)C=C(C=C3)C(=O)N)OC4=CC=C(C=C4)Cl
Summary of the method: as §1

[5] = compound: C1=CC2=C(C=CC(=C2)/C=C\3/C(=O)NC(=NCC4=CC=CS4)S3)N=C1
Summary of the method: as §1

[6] = compound: C1=CC2=NC=CN=C2C=C1/C=C/3\C(=O)NC(=O)S3
Summary of the method: as §1

[7] = compound: C1=CC=C(C=C1)C2=NC(=C(N2)C3=CC=NC=C3)C4=CC(=C(C=C4)Cl)O
Summary of the method: as §1

[8] = compound: C1=CC=C2C(=C1)C3=NNC4=CC=CC(=C43)C2=O
Summary of the method: as §1

[9] = compound: C1CCN(C1)C(=O)NC2=CC=CC(=C2)NC3=NC=C(C(=N3)NCCC4=CN=CN4)Br
Summary of the method: as §1

[10] = compound: C1CN(CCC1(CC2=CC=C(C=C2)Cl)N)C3=NC=NC4=C3C=CN4
Summary of the method: as §1

Chain of UniProt Q96MF7 (Q96MF7 whole entry, looked up): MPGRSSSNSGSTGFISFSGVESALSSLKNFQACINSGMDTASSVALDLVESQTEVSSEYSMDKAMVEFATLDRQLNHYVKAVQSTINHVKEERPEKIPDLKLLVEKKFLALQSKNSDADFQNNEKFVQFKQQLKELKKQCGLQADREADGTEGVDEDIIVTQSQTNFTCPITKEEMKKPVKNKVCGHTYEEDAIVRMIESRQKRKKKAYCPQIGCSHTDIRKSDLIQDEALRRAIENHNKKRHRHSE
Chain of UniProt Q9BVC4 (Q9BVC4 whole entry, looked up): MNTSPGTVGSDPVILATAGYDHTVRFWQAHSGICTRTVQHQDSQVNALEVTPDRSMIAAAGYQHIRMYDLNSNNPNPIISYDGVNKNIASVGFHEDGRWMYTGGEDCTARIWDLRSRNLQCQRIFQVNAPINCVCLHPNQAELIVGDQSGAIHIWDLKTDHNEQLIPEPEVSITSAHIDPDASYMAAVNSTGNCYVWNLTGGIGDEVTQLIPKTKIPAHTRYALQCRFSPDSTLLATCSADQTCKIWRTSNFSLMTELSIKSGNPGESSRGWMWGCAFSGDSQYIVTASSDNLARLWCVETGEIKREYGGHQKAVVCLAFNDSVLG
Chain of UniProt P40261 (P40261 whole entry, looked up): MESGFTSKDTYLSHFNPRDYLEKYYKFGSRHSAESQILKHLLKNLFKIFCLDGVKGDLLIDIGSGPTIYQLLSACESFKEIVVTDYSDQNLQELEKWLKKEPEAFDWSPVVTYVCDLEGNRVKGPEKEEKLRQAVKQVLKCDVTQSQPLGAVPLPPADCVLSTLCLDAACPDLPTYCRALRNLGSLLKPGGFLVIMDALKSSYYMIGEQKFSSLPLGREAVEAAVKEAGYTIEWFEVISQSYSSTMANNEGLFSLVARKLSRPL
Chain of UniProt Q14978 (Q14978 whole entry, looked up): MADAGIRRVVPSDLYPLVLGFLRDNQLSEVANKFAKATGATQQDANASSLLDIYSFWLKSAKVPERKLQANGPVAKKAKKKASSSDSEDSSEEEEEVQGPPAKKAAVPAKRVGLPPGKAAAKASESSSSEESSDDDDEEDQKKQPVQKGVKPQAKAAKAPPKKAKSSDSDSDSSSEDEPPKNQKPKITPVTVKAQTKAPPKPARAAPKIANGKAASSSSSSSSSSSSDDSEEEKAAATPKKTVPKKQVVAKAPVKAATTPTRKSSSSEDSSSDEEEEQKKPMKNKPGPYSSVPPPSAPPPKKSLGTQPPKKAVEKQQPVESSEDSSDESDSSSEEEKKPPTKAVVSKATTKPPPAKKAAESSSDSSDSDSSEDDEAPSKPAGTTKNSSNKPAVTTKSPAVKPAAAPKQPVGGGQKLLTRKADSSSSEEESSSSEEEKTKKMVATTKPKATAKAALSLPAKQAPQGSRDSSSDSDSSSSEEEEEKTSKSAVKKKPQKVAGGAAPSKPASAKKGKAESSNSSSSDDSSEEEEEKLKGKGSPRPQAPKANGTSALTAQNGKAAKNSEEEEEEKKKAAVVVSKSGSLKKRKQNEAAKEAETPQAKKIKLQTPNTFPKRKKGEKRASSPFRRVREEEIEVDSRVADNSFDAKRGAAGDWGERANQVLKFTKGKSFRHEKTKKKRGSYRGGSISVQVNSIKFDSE
Chain of UniProt Q8N573 (Q8N573 whole entry, looked up): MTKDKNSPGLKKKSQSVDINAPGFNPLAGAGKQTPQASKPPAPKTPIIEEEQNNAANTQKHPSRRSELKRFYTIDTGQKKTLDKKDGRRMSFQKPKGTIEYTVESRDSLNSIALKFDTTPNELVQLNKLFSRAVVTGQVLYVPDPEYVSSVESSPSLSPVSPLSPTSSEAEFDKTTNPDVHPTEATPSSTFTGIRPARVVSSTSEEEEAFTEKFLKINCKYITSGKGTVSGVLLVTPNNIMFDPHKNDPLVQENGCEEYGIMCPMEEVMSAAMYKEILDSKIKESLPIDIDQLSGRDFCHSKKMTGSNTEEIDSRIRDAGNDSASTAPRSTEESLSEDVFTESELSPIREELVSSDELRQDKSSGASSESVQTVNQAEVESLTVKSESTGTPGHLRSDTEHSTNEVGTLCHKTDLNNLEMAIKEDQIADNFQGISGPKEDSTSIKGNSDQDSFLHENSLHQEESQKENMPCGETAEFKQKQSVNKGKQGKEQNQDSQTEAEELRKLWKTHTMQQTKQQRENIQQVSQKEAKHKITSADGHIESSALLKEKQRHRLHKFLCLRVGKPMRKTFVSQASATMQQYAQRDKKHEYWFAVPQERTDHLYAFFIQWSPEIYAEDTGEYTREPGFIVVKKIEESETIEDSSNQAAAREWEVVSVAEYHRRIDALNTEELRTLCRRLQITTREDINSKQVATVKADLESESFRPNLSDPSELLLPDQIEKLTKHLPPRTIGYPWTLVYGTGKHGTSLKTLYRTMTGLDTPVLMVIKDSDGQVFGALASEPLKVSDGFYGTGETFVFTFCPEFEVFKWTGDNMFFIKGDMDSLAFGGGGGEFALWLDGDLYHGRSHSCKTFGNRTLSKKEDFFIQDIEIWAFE
Chain of UniProt Q4G0T1 (Q4G0T1 whole entry, looked up): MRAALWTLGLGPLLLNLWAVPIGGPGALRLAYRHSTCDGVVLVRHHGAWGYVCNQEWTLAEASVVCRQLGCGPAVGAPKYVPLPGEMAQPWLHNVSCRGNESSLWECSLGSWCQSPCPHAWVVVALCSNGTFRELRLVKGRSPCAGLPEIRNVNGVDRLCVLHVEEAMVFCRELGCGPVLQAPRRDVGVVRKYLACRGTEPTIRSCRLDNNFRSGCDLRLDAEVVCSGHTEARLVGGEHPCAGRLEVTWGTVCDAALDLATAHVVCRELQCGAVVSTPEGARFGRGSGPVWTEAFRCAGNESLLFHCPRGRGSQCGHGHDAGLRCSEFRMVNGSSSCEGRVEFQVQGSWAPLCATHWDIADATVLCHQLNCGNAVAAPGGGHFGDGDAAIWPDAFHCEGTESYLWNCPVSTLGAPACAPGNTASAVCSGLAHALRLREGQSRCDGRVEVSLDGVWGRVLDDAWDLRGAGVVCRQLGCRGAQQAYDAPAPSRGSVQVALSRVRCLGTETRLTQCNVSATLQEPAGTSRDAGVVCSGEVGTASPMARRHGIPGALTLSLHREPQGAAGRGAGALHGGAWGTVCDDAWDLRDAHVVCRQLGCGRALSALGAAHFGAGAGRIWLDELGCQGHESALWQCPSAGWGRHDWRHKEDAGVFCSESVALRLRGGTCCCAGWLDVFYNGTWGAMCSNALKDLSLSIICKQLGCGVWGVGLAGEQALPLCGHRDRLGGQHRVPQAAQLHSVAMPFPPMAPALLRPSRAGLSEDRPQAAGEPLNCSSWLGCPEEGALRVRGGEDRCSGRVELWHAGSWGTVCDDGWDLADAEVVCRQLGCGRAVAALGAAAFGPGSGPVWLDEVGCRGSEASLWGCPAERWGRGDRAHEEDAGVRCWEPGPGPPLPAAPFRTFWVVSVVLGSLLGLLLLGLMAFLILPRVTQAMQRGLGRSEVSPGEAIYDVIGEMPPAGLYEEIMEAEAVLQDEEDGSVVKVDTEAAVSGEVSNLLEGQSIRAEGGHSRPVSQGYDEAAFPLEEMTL
Chain of UniProt Q8WUY8 (Q8WUY8 whole entry, looked up): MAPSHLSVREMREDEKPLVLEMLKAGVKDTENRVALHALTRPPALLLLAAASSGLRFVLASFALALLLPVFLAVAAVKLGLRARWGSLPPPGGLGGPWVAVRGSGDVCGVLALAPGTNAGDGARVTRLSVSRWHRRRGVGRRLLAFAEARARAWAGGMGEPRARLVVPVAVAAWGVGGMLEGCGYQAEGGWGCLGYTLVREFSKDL
Chain of UniProt Q9Y2A7 (Q9Y2A7 whole entry, looked up): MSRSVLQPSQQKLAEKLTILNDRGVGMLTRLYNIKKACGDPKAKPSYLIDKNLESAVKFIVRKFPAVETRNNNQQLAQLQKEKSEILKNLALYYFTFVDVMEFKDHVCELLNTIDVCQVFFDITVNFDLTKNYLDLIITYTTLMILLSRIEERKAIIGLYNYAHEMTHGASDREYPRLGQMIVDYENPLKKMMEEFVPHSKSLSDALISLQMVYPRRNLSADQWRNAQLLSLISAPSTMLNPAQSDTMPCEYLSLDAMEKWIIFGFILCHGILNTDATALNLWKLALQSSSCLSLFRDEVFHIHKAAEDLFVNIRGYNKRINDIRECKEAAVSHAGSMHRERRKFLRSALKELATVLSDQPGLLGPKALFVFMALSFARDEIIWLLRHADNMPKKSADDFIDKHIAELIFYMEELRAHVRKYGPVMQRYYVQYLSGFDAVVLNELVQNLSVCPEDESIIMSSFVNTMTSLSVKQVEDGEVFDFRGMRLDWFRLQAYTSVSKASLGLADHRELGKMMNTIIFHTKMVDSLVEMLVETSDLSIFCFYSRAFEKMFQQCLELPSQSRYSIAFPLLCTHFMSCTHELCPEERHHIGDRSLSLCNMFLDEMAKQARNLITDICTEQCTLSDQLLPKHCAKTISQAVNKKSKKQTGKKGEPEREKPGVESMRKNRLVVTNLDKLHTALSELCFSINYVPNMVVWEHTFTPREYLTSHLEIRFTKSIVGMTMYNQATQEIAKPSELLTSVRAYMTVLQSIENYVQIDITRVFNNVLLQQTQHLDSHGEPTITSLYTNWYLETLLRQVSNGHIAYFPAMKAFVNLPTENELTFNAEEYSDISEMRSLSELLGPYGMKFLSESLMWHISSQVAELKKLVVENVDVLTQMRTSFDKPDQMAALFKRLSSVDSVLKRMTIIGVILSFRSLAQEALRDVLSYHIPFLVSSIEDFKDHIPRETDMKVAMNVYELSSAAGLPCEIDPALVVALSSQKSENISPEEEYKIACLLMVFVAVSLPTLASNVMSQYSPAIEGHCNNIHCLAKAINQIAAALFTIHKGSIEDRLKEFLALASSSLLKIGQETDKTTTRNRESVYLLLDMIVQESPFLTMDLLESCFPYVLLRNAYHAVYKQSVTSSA
Chain of UniProt P00846 (P00846 whole entry, looked up): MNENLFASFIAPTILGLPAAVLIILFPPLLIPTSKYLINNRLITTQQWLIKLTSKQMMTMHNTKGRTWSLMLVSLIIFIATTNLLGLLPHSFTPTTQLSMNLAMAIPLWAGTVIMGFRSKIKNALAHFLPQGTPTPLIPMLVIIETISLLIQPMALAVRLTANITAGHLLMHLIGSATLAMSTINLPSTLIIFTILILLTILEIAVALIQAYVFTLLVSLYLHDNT

| Target | log2 fold change [1] | log2 fold change [2] | log2 fold change [3] | log2 fold change [4] | log2 fold change [5] | log2 fold change [6] | log2 fold change [7] | log2 fold change [8] | log2 fold change [9] | log2 fold change [10] |
| --- | --- | --- | --- | --- | --- | --- | --- | --- | --- | --- |
| PAK1 isoform 2 (UniProt Q13153) | 0.063 | 0.105 | 0.067 | -0.013 | 0.009 | 0.086 | 0.027 | -0.008 | 0.014 | 0.083 |
| MRPL34 (UniProt Q9BQ48) | -0.029 | -0.167 | -0.116 | 0.101 | -0.048 | -0.03 | 0.006 | 0.018 | -0.004 | -0.174 |
| OSBPL3 (UniProt Q9H4L5) | 1.67 (active) | 0.15 | -0.147 | 0.165 | 0.094 | – | 0.255 | 0.16 | -0.021 | -0.078 |
| NCKAP1 isoform 2 (UniProt Q9Y2A7) | -0.019 | 0.096 | 0.056 | 0.02 | 0.015 | 0.02 | 0.024 | -0.003 | -0.037 | 0.027 |
| NDUFAF6 (UniProt Q330K2) | 0.028 | -0.009 | 0.059 | 0.058 | 0.071 | 0.12 | 0.065 | -0.051 | 0.049 | 0.074 |
| PAFAH2 (UniProt Q99487) | -0.004 | 0.138 | – | -0.018 | -0.144 | -0.02 | -0.008 | 0.011 | -0.017 | 0.08 |
| MMADHC (UniProt Q9H3L0) | 0.088 | -0.002 | – | -0.034 | -0.031 | -0.105 | -0.039 | 0.073 | 0.014 | 0.083 |
| NMT2 (UniProt O60551) | 0.028 | 0.031 | 0.007 | 0.004 | 0.062 | 0.032 | -0.043 | 0.021 | 0.041 | -0.369 (active) |
| MRPS33 (UniProt Q9Y291) | 0.023 | -0.018 | -0.129 | 0.021 | 0.019 | 0.032 | -0.043 | 0.018 | 0.026 | -0.133 |
| PACS1 (UniProt Q6VY07) | 0.027 | 0.036 | -0.049 | 0.01 | 0.016 | -0.077 | -0.039 | -0.084 | -0.048 | -0.063 |
| MLST8 (UniProt Q9BVC4) | -0.021 | 0.049 | -0.004 | 0.102 | 0.116 | -0.026 | – | -0.111 | -0.035 | -0.105 |
| NA isoform 3 (UniProt Q4G0T1) | 0.019 | 0 | – | 0.01 | 0.11 | -0.035 | 0.014 | 0.047 | 0.058 | 0.071 |
| MT-ATP6 (UniProt P00846) | 0.207 | 0.146 | -0.042 | -0.07 | -0.078 | -0.391 | -0.048 | -0.017 | -0.073 | -0.042 |
| NEK3 (UniProt P51956) | 0.003 | -0.011 | 0.096 | 0.06 | -0.063 | – | 0.039 | -0.05 | -0.141 | 0.103 |
| NAT14 (UniProt Q8WUY8) | -0.016 | 0.079 | -0.002 | 0.014 | 0.057 | 0.046 | 0.135 | 0.033 | 0.002 | -0.084 |
| MORC2 (UniProt Q9Y6X9) | 0.105 | 0.033 | -0.027 | 0.051 | 0.148 | -0.097 | – | 0.421 | – | – |
| NPM3 (UniProt O75607) | -0.083 | -0.104 | – | 0.02 | -0.184 | 0.04 | -0.025 | -0.022 | -0.054 | -0.087 |
| NNMT (UniProt P40261) | 0.037 | 0.062 | 0.123 | 0.021 | 0.074 | 0 | – | 0.028 | 0.045 | 0.043 |
| MRPS24 (UniProt Q96EL2) | -0.175 | 0.022 | -0.032 | 0.062 | 0.016 | -0.02 | 0.01 | 0.039 | 0.071 | -0.1 |
| OXR1 (UniProt Q8N573) | 0.029 | 0.067 | 0.011 | 0.002 | 0.023 | 0.007 | -0.043 | -0.062 | -0.03 | 0.056 |
| NOLC1 isoform 2 (UniProt Q14978) | 0.022 | 0.036 | -0.051 | -0.005 | -0.11 | 0.024 | -0.034 | -0.171 | -0.177 | 0 |
| MTHFD1 (UniProt P11586) | 0.06 | 0.058 | 0.074 | -0.019 | 0.019 | -0.021 | 0.05 | 0.01 | 0.013 | 0.032 |
| NSMCE2 (UniProt Q96MF7) | -0.076 | 0.012 | -0.078 | 0.009 | 0.023 | -0.096 | 0.04 | -0.058 | -0.001 | 0.008 |
| NSDHL (UniProt Q15738) | -0.007 | 0.107 | 0.047 | 0.021 | 0 | -0.149 | 0.065 | 0.059 | -0.039 | -0.005 |
| NT5DC1 (UniProt Q5TFE4) | 0.071 | 0.001 | 0.087 | -0.019 | 0.087 | -0.008 | 0.02 | 0.02 | 0.008 | 0.028 |
| NUMB (UniProt P49757) | 0.016 | -0.012 | -0.048 | 0.018 | -0.001 | 0.044 | -0.004 | -0.009 | -0.087 | 0.021 |
| MRPS27 isoform 2 (UniProt Q92552) | -0.044 | -0.058 | 0.018 | 0.061 | 0.056 | 0.024 | 0.074 | 0.086 | -0.048 | -0.106 |
| NDUFB1 (UniProt O75438) | -0.015 | -0.016 | 0.209 | 0.053 | -0.102 | 0.039 | – | 0.079 | -0.05 | -0.006 |
| ORC5 (UniProt O43913) | 0.089 | 0.177 | – | 0.046 | 0.05 | 0.062 | 0.031 | 0.01 | -0.13 | -0.026 |
